Assay outcomes from PubChem BioAssay.
The sample as a whole holds a higher share of hits than the screen did.
NTMT1 inh – blocks human N-terminal methyltransferase 1 activity; Q9BV86; NTMT1 MTase-Glo SAH luminescence, purified enzyme; Potency, µM (titrated, usually from 114 µM), for inactives: at the top dose activity change, negative = inhibition, most hits filed as inhibitors; hit rate 2.5% among 59,000; AID 1645870;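 further: plate controls were DMSO vehicle for no effect and no enzyme for full effect; nearly all actives have a fitted effect of over 65% in size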
GALC G270D act – enhancers of human galactocerebrosidase G270D mutant activity in cells; P54803; 145M-Twi-hGALC-G270D cells (Twitcher mouse brain line with human GALC G270D), HMU-beta-Gal fluorescence, 48 h; Potency, µM (series often up to 57.5 µM), actives largely listed as activators; hit rate 0.1% among 45,000; AID 1159614; further: 0% is about no effect; nearly all actives have a fitted effect of over 65% in size
Target sequence (P54803 whole entry G286D): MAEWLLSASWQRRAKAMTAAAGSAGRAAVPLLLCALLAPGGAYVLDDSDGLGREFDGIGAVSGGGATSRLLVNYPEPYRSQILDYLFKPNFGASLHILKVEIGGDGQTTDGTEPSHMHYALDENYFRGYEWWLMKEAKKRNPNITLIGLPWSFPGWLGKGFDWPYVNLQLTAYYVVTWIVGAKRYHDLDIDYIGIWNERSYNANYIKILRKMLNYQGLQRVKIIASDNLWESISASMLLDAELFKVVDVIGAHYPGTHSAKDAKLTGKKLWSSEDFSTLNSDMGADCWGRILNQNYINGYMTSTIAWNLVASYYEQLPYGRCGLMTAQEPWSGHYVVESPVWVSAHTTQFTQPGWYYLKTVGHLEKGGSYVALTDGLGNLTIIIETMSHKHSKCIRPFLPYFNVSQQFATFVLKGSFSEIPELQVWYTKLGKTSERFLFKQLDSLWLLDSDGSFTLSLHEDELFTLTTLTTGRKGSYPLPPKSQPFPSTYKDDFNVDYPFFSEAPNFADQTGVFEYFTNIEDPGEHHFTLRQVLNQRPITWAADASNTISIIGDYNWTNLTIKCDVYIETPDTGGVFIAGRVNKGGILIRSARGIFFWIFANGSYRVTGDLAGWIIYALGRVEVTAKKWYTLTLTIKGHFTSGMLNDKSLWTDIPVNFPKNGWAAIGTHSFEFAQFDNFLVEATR
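Brain-derived Twitcher mouse 145M-Twi cells stably expressing human GALC-G270D or wild-type GALC, treated live, then residual GALC activity read by fluorescence of HMU-b-Gal substrate (0.1 mM final) in citrate-phosphate buffer pH 5.2 with sodium taurocholate. Signal increase indicates enhancement.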
FH mod – Identification of activators of human fumarate hydratase by quantitative high-throughput screening. AID 1347055, 2019. FH coupled MDH/diaphorase resazurin fluorescence, 15 min. Potency, µM (titrated, usually from 79.9 µM), inactives show top-dose activity change, negative = inhibition, hits mostly inhibitors. Fumarate hydratase, mitochondrial (Homo sapiens), P07954. hit rate 0.22% among 54,000; further: on the % scale 0 is the no-effect control and ±100 the full control effect; the screen sought activators but most active calls are inhibition curves; nearly all actives have a fitted effect of over 45% in size
* = called active by the depositor; i = inactive; ? = inconclusive; / = no result shown; ! = a repeat was not active; [ ] = remark or other dose. The call rests on the fitted dose curve; in most records, active means well fitted curve in the direction sought with a large enough effect; inconclusive means small, poorly fitted or top-dose-only effect, or another doubt; inactive means no such curve, though single readings can be large; an effect the other way counts as inactive or inconclusive. Potency means the concentration at half of the fitted maximal effect.

SMILES	NTMT1 inh	GALC G270D act	FH mod
CCN(CC)CCCCNc1nc2cc(Cl)c(Cl)cc2nc1-c1ccc(-c2cccs2)s1	20µM*!	/	7%[53.3 µM]
COc1ccc(N2CCN(c3nc4ccccc4n4c(C)nnc34)CC2)cc1	79µM*	i	0%
CN1CCN(CCOc2cc(OC3CCOCC3)c3c(Nc4c(Cl)ccc5c4OCO5)ncnc3c2)CC1	?	/	1%
CNC1CCC(N(Cc2cccc(-c3ccncc3)c2)C(=O)c2sc3ccccc3c2Cl)CC1 (stereo unspecified)	35µM*!	/	1%
Cc1cccc(C)c1-n1c(=O)c2cnc(Nc3ccc(N4CCN(C)CC4)cc3)nc2n2c3ccccc3nc12	?	/	-20%
Nc1ccc(O)c([N+](=O)[O-])c1	35µM*	i	?
Cc1nnc2c(N3CCN(c4ccc(F)cc4)CC3)nc3ccc(C(=O)c4ccccc4)cc3n12	10%	i	-19%
CC(C)C(CO)Nc1nc(Nc2cc(N)cc(Cl)c2)c2ncn(C(C)C)c2n1 (stereo unspecified)	-1%[57.5 µM]	/	-9%
Cc1ccc(-c2nc3ccccc3[nH]2)cc1NC(=O)COc1cccc(C)c1C	-16%	i	12%
Cc1ccc2nc(N3CCN(C(=O)C4CC4)CC3)sc2c1	4%	i	1%
CN(C)CC=CC(=O)Nc1cc2c(Nc3ccc(F)c(Cl)c3)ncnc2cc1O[C@H]1CCOC1	22µM*	/	-2%[53.3 µM]
OCCOc1ccc(/C(=C(/CCCl)c2ccccc2)c2ccccc2)cc1	14%	/	/
O=S(=O)(Nc1cccc(F)c1)c1ccc2[nH]c3c(c2c1)CCCCC3	-11%	i	35µM*
CCOc1ccc(CCNC(=O)c2ccc3c(c2)c(C)c(C)n3C)cc1	?	i	16µM*
Cc1ccc(OCCn2c(CCNC(=O)c3ccc([N+](=O)[O-])cc3)nc3ccccc32)cc1	-15%[57.5 µM]	/	/
CCCC(C)NC(=O)Cn1nc(-c2ccc(C)cc2)ccc1=O (stereo unspecified)	0%[57.5 µM]	/	/
CCC(=O)OCC(=O)C1(OC(=O)CC)C(C)CC2C3CCC4=CC(=O)C=CC4(C)C3(F)C(O)CC21C (stereo unspecified)	6%	/	/
NC(=O)c1cccc2[nH]c(-c3ccc(C4CCCN4)cc3F)nc12 (stereo unspecified)	-3%[57.5 µM]	/	1%
Cn1cc(-c2cc(Oc3cc(F)c(NC(=O)C4(C(=O)Nc5ccccc5)CC4)cc3F)ccn2)cn1	4%	/	?
Cc1scc2c1C(=O)NS2(=O)=O	10%	/	/
CC1(C)CC[C@]2(C(=O)O[C@@H]3O[C@H](CO)[C@@H](O)[C@H](O)[C@H]3O)CC[C@]3(C)C(=CCC4[C@@]5(C)CC[C@H](OC6OC(C(=O)O)C(OC7OC(CO)C(O)C(O)C7O)C(O)C6O)C(C)(C)C5CC[C@]43C)C2C1 (stereo partly specified)	13%[12.6 µM]	/	-1%[20.6 µM]
COc1cccc(CNC(=O)Nc2cn(CC(C)C)c(=O)c3ccccc23)c1	-2%	i	?
CN1CCN(C(=O)Nc2cccc(Cl)c2)c2cccnc21	4%	i	13%
C[C@H]1c2cccc(O)c2C(O)=C2C(=O)[C@]3(O)C(O)=C(C(N)=O)C(=O)[C@@H](N(C)C)[C@@H]3[C@@H](O)[C@@H]21	?	i	-9%[53.3 µM]
Clc1ccc(CSc2nc3ncc(Br)cc3[nH]2)cc1	-5%[57.5 µM]	/	/
SMILES	NTMT1 inh	GALC G270D act	FH mod
Cc1cc(NS(=O)(=O)Cc2ccc(NC(=O)Cc3ccc(Cl)c(Cl)c3)cc2)no1	-1%	/	/
Cc1ccc(-c2ccc(=O)n(CC(=O)N(C)CCc3ccco3)n2)cc1	8%	/	/
CCC(C(=O)Nc1c(C)cc(C)cc1C)n1c(=O)c(-c2ccccc2NC(C)=O)nc2ccccc21 (stereo unspecified)	89µM*	i	-8%
CCOC(=O)COc1ccc2c(c1)C[C@@H](NC[C@H](O)c1cccc(Cl)c1)CC2	-6%[57.5 µM]	/	-4%
CC1CN(C(=O)N2CCC(C(=O)NCCC3=CCCCC3)CC2)c2cc(Cl)ccc2O1 (stereo unspecified)	12%	i	3%
Cc1cccc(NC(=O)c2c(NC(=O)C(F)(F)F)sc3c2CCCCC3)c1	10µM*	i	?
CC(C)C(=O)Oc1ccc(CO)cc1[C@H](CCN(C(C)C)C(C)C)c1ccccc1	22µM*!	/	?
O=C(Nc1ccc(C(=O)Nc2nccs2)cc1)c1ccc2ccccc2c1	-7%	/	/
COC(=O)Nc1nc2ccc(S(=O)c3ccccc3)cc2[nH]1 (stereo unspecified)	5%[57.5 µM]	i	-7%[53.3 µM]
COc1ccc(OC)c(CNC(=O)c2ccc3c(c2)c(C)c(C)n3C)c1	89µM*	i	-13%
CC(=O)O[C@H]1C[C@@](O)(C(C)C)C2[C@@H](OC(=O)c3ccc(O)cc3)C[C@@]3(C)O[C@H]3C[C@]21C (stereo partly specified)	2%[29.8 µM]	/	8%[53.3 µM]
CC(=O)Nc1sc2c(c1C(=O)O)CCNC2	7%	/	/
CCc1cccc(NC(=O)CCc2c(C)nc3c(c2C)c(=O)n(C)c(=O)n3C)c1	89µM*	i	-4%
Cc1c2cc(c(C(=O)O)c1C)OC1OC(C(O)C(O)C1O)C(O)C(O)C1OC(O2)C(O)C(O)C1O (stereo unspecified)	?	/	3%[53.3 µM]
CCS(=O)(=O)N1CCc2cc(C(=O)NCCc3ccccc3)ccc21	89µM*	i	-10%
C/C(=C/CO)CCC1C(C)CCC2C(C)(C)CCCC12C (stereo unspecified)	5%[57.5 µM]	/	-14%
CCCCC1CCC(C(=O)Nc2ccc(S(=O)(=O)Nc3cc(C)on3)cc2)CC1 (stereo unspecified)	-5%	/	/
NC(=O)c1cccc2[nH]c(-c3ccc([C@H]4CCCN4)cc3F)nc12	45µM*	/	5%[53.3 µM]
O=C(Nc1ccc(N2CCOCC2)c(F)c1)Nc1nnc(-c2ccncc2)s1	-2%[57.5 µM]	/	/
CC1=C[C@H]2[C@@H](CC1=O)[C@H](C)C[C@H](O)[C@H]2C(C)C	12%[57.5 µM]	/	-8%
O=c1c(-n2ccnn2)c[nH]n1-c1cc(N2CCOCC2)ncn1	3µM*!	/	/
Cc1cc(-c2ccccc2)n2ncc(C(=O)Nc3ccccc3Sc3ccccc3)c2n1	7%	/	/
C=CCn1c(=O)c2cnc(Nc3ccc(N4CCN(C)CC4)cc3)nc2n1-c1cccc(C(C)(C)O)n1	40µM*!	/	?
Cc1ccc(S(=O)(=O)c2nnn3c2nc(N2CCCC2)c2sccc23)cc1	?	i	15%
CC(C)c1ccc(S(=O)(=O)c2nnn3c2nc(N2CCN(C)CC2)c2sccc23)cc1	-9%	i	-35%
SMILES	NTMT1 inh	GALC G270D act	FH mod
Fc1ccc(-c2nc(-c3c(F)cccc3F)[nH]c2-c2ccncc2)cc1	?	/	0%
COc1ccc(-c2ccc3c(N)c(C(=O)Nc4cc(F)ccc4C)sc3n2)cc1	-2%	16µM*	-6%
COc1cc(O)c2c(=O)c(O)c(-c3ccc(O)c(O)c3)oc2c1	25µM*	/	-8%
Cc1ccc(Cn2ccn(CC(=O)Nc3c(C)cc(C)cc3C)c(=O)c2=O)cc1	50µM*	i	7%
CCCCCCCCCCCCCCCC[n+]1ccccc1	22µM*	i	-8%[53.3 µM]
Cc1ccc(NC(=O)c2ccc(-c3nc4ccccc4[nH]3)cc2)cc1Br	-4%	/	/
